Measurements published in PubChem BioAssay (NCI).
This is part of a sample that, as a whole, favours compounds with a hit. Of some 83,000 tested, about 20% had one in any assay.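 96-well plates, one dose, 48 hours. Percent growth reported; active if below 10.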 Values without a mark were called inactive. Active and inactive are the calls of the source.

How the values were obtained:
Assay in all cases: NCI-60 one-dose screen, 48 h (100 = growth as untreated, 0 = no growth, -100 = all killed)
Conditions in all cases: 10 µM unless noted
SK-MEL-2 melanoma = system: SK-MEL-2 melanoma
SN12C renal = system: SN12C renal
UO-31 renal = system: UO-31 renal
TK-10 renal = system: TK-10 renal
CAKI-1 renal = system: CAKI-1 renal
A498 renal = system: A498 renal
CCRF-CEM leukemia = system: CCRF-CEM leukemia
MOLT-4 leukemia = system: MOLT-4 leukemia
ACHN renal = system: ACHN renal

| SMILES | growth (SK-MEL-2 melanoma) | growth (SN12C renal) | growth (UO-31 renal) | growth (TK-10 renal) | growth (CAKI-1 renal) | growth (A498 renal) | growth (CCRF-CEM leukemia) | growth (MOLT-4 leukemia) | growth (ACHN renal) |
| --- | --- | --- | --- | --- | --- | --- | --- | --- | --- |
| CC(=O)c1ccc2c(c1)CCc1ccccc1-2 | 110% | 109% | 105% | 99.9% | 101% | 63.1% | 109% | 114% | – |
| OCCOSCCO | 106% | 111% | 96.3% | 100% | 101% | 120% | 107% | 104% | 91.2% |
| N#Cc1c2ccccc2nc2ccccc12 | 125% | 93.5% | 77.5% | – | 98% | 67.1% | 98.2% | 97.1% | – |
| CC1CC(C)(C)OB(OC(C)CC(C)(C)OB2OC(C)CC(C)(C)O2)O1 (stereo not given) | 103% | 101% | 90.9% | 93.6% | 105% | 118% | 104% | 99.2% | 108% |
| CC1(C)OCC(COC(c2ccccc2)(c2ccccc2)c2ccccc2)O1 (stereo not given) | 83.3% | 102% | 85.7% | 88.5% | 89.1% | 57.2% | 102% | 93.1% | 97.6% |
| O=C1C=CC(=O)N1C1CCCCCCCCCCC1 | 84.2% | 82.9% | – | 71.5% | 43.5% | 113% | -11% (active) | 6.51% (active) | 50.1% |
| Cc1ccc(Nc2ccc(O)c3c2C(=O)c2c(O)ccc(Nc4ccc(C)cc4)c2C3=O)cc1 | 118% | 106% | 82.7% | – | 92.9% | 97.4% | 95.5% | 109% | – |
| COc1cc2c(c(OC)c1OC)-c1ccc(NCc3ccccc3)c(=O)cc1[C@@H](NC(C)=O)CC2 | 19.2% | 20.3% | 34.4% | 26% | 28.8% | -17.3% (active) | 10.1% | 3.29% (active) | 28.8% |
| COc1ccc(C(Cn2ccnc2)Sc2ccc(Cl)c(Cl)c2)cc1 (stereo not given) | 104% | 88.6% | 45.2% | 96.7% | 62.3% | 67.8% | 79.3% | 64.1% | 83.4% |
| CC(=O)Nc1ccc(C(=O)CCl)cc1 | 96.6% | 90.6% | 54.2% | 43.8% | 38.6% | 99.8% | -49.9% (active) | 73.6% | -58% (active) |
| O=[N+]([O-])c1ccc(C2N(Cc3ccc(Cl)cc3)CCN2Cc2ccc(Cl)cc2)cc1 | 101% | 90.7% | 48.5% | 80.5% | 72.7% | 88.4% | 83.5% | 80.3% | 81.6% |
| Oc1ccc2c(c1)CCc1ccccc1-2 | 115% | 107% | 90.3% | 100% | 101% | 68.6% | 97.3% | 103% | 109% |
| CC(O)C(O)C(O)C(O)C(O)C(=O)NNc1ccccc1 (stereo not given) | 106% | 90.5% | 70.6% | 110% | 77.1% | 69.7% | 59.6% | 101% | 67% |
| O=C(c1ccccc1)N(CCCl)C(=O)N(CCCl)C(=O)c1ccccc1 | 93.5% | 94.1% | 82.4% | 103% | 97.3% | 96.6% | 100% | 86.3% | 94.1% |
| N#CC1c2ccccc2C=CN1C(=O)CCCl (stereo not given) | 94.1% | 107% | 60.6% | 14.9% | – | 132% | 8.12% (active) | 81.3% | – |
| CCCCC(CCc1ccc([N+](=O)[O-])cc1)(C(C)=O)C(=O)OCC (stereo not given) | 99.6% | 103% | 67.7% | 97.3% | 96.8% | 50.6% | 94.5% | 90.3% | – |
| Oc1c(Cl)cc(Cl)cc1C=NCC1CCC(CN=Cc2cc(Cl)cc(Cl)c2O)CC1 (stereo not given) | 92.9% | 86.3% | 45.8% | 124% | 91.7% | 113% | 59% | 78.1% | 101% |
| Oc1c(Cl)cc(Cl)cc1C(c1cc(Cl)cc(Cl)c1O)C(Cl)(Cl)Cl | -33.9% (active) | 0.98% (active) | -21.4% (active) | 13% | – | -26.6% (active) | 8.74% (active) | 3.86% (active) | -19.7% (active) |
| CCC[CH2][Sn]1([CH2]CCC)[O]C2C(CO)OC(n3ccc(N)nc3=O)C2[O]1 (stereo not given) | -91.9% (active) | -52.6% (active) | -78.2% (active) | -98.2% (active) | -82.7% (active) | -94.5% (active) | -30.7% (active) | -26.6% (active) | – |
| CCCCCCCCCCCC(=O)OC(C)C(=O)NCCCC (stereo not given) | 108% | 102% | 94.5% | 90.8% | 99.1% | – | 101% | 87.7% | 116% |
| Cc1cc(N/N=C/c2ccccn2)nc2ccccc12 | 50.2% | 17.4% | -8.77% (active) | 34.1% | -8.9% (active) | 27.7% | 2.52% (active) | 5.97% (active) | 0.182% (active) |
| Oc1ccc(Br)cc1Sc1cc(Br)ccc1O | 54.4% | 23.9% | 32.9% | 115% | 99.7% | – | 34.3% | 40.4% | 47.8% |
| N=C1C=C(N)C(=O)c2ccccc21 | -53.6% (active) | -66.9% (active) | -86.3% (active) | -67.5% (active) | -47.7% (active) | – | 3.15% (active) | -25% (active) | -81.6% (active) |
| CN(Cc1ccccc1)c1ccc(SC#N)cc1 | 98.4% | 103% | – | 95.8% | 98.9% | 93% | 10.8% | 55.4% | 78.8% |
| Nc1ccc(Oc2ccccc2)c(Cl)c1 | 105% | 107% | 72.1% | 96.1% | 100% | 57.5% | 102% | 97.9% | 101% |
| CCCCCCCCCCCCCCCC[N+]1(C)CCCC1c1cccnc1 (stereo not given) | 98.1% | 44.5% | 91.3% | – | 92.9% | – | 38.7% | 33% | – |
| CCN(CC)CCNC(Cc1ccccc1)c1ccc(OCc2ccccc2)cc1 (stereo not given) | 97% | 73.2% | 41% | 64% | 85.2% | 49.8% | 51.4% | 57.4% | 61.4% |
| CCOc1ccc2c(c1)/C(=C\C=C\C1CC(C)C3CC(OCC)CCC3N1CC)CC(C)N2CC (stereo not given) | -54.6% (active) | 6.7% (active) | 0.241% (active) | – | 17.9% | 15% | -40.3% (active) | -42.5% (active) | 12% |
| COC(=O)[C@]1(C)CCC[C@]2(C)c3ccc(C(C)C)cc3C(=O)[C@@H](Br)[C@@H]12 | 103% | 96.1% | 69.5% | 102% | 89% | 109% | 70.9% | 60.1% | 92.6% |
| Cc1cc(C)c(C#N)c(Sc2nc(C)c([N+](=O)[O-])c(C)c2C#N)n1 | 69.4% | 47.4% | 39.3% | 75.2% | 0.956% (active) | 110% | – | 39.7% | 39.3% |
